This is a sample that favours compounds with a hit; in the whole collection about 5.5% have one here.
a7 integrin act = activates integrin-mediated alleviation for muscular dystrophy; alpha7betagal myoblasts, beta-gal FDG fluorescence, 48 h; Potency, µM (doses to about 38.3 µM), without a hit: at the highest dose activation, actives largely listed as activators; 350,000 tested, 0.064% active;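 also: 100% = response of the positive control SU9516; nearly all actives have a fitted effect of over 60% in size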
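alpha7betagal+/- myoblasts (passage 13, 250/well) treated 48 h at 37C with compounds at 1:260 dilution of DMSO stock. Lysed, then beta-galactosidase activity read as FDG fluorescence (ex 480/em 540) after 30 min, with pre-read for autofluorescence.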
Mito fusion act = blocks mitochondrial division or promotes mitochondrial fusion. S. cerevisiae fusion-defective mutant growth rescue, CellTiterGlo 48 h. Potency, µM (highest dose often 46.1 µM), for inactives: at the top dose growth rescue (activation), actives largely listed as activators. 320,000 tested, 0.23% active; also: % of control where 0% means no effect; nearly all actives have a fitted effect of over 45% in size
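Temperature-sensitive fusion-defective S. cerevisiae (e.g. fzo1-1, mgm1-5) were grown with compound in YPEG medium (3% ethanol, 3% glycerol) for 48 hours at 37C. Growth rescue was measured as viability by CellTiterGlo luminescence after 10 minutes at ambient.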
RORgamma inh = ROR gamma (mouse) transcription inhibition; P51450; Drosophila S2 Gal4-RORgamma UAS-luciferase reporter, 20 h; Potency, µM (top dose mostly 53.6 µM), without a hit: at the highest dose activity change, negative = inhibition, usual class: inhibitors; 310,000 tested, 5.4% active; AID 2551; also: % is scaled to controls: 0 for no effect and ±100 for the full control effect; nearly all actives have a fitted effect of over 60% in size
Target sequence (P51450 whole entry, looked up, the tested form may be a part): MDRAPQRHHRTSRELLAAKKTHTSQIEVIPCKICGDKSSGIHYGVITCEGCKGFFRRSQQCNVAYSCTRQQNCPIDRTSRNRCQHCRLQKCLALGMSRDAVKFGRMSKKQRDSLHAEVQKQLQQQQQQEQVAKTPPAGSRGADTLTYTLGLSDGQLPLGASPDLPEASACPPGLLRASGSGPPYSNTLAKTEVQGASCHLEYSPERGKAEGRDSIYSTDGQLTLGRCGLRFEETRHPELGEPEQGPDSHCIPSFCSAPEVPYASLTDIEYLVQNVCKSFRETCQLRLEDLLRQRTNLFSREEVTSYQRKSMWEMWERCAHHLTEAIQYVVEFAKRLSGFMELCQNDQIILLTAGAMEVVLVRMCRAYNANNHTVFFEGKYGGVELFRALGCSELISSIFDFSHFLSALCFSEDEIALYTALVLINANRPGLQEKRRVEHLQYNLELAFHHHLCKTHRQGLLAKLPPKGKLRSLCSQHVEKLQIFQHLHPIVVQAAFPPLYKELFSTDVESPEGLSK
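A Gal4/UAS one-hybrid system in insect cells: metallothionein-promoter Gal4–ROR gamma fusion plus Photinus luciferase reporter. Copper sulfate 700 uM final, 20 hr ambient incubation, luminescent detection after 10 min with reagent.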
Chronic BCR inh = inhibitors of chronic active B-cell receptor signaling | 340,000 tested, 0.05% active | AID 493014 | ABC-DLBCL IkBa-CBG/CBR reporter, luminescence ratio, 4 h | Potency, µM (doses to about 46.1 µM), without a hit: top-dose activity change, negative = inhibition, usual class: inhibitors; active = well fitted inhibition curve with a large enough effect in the signal ratio, with a control signal flat, not every such curve was filed as active; inconclusive = small, poorly fitted or top-dose-only effect, or effect the other way, or a change in a side signal; the % refers to the signal ratio;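 also: plate controls were basal doxycycline-induced cells for no effect and cells given 10 µM MG132 for full effect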
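TMD8 human ABC-DLBCL cells with doxycycline-inducible IκBα–green luciferase fusion and unfused red luciferase, in 0.5% FBS medium; compounds up to 46 uM, 4 h at 37C. Green/red luminescence ratio, filter-overlap corrected, fitted to concentration-response curves.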
uPA generation = cell surface uPA generation inhibition; cell surface uPA generation assay, qHTS; Potency, µM (titrated, usually from 38.3 µM), for inactives: top-dose activity change, negative = inhibition, actives largely listed as inhibitors; 330,000 tested, 0.31% active; AID 540303; active = well fitted inhibition curve with a large enough effect; inconclusive = small, poorly fitted or top-dose-only effect; inactive = no such curve, though single readings can be large or run the other way; tested in mouse RAW 264.7 cells; also: % is scaled to controls: 0 for no effect and ±100 for the full control effect; nearly all actives have a fitted effect of over 55% in size
VP16 counter = counter-screen for ROR gamma inhibitors: Gal4-VP16 reporter; Drosophila S2 Gal4-VP16 UAS-luciferase, luminescence, 20 h; Potency, µM (doses to about 53.6 µM), for the others: at the top dose activity, negative = inhibition, usual class: inhibitors; 310,000 tested, 3.5% active; AID 2546;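 also: Gal4-VP16 expression switched on by copper sulfate through the metallothionein promoter; % is scaled to controls: 0 for no effect and ±100 for the full control effect; nearly all actives have a fitted effect of over 50% in size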
An asterisk follows results filed as active; ? = inconclusive; . = no result given; ! = not active in a repeat; [ ] = remark or other dose. Unless noted, calls follow the shape of the dose curve; as a rule, active = well fitted curve in the direction sought with a large enough effect; inconclusive = small, poorly fitted or top-dose-only effect, or another doubt; inactive = no such curve, though single readings can be large; an effect the other way counts as inactive or inconclusive. Potency is read from the fitted curve at half-maximal effect.

SMILES | a7 integrin act | Mito fusion act | RORgamma inh | Chronic BCR inh | uPA generation | VP16 counter
Cc1cccc(Nc2nc(-c3ccc(O)cc3O)cs2)n1 | 10.9% | -6.5% | 3.98µM* | ? | 4.7% | ?
CCC(C(=O)NCCC1=CCCCC1)n1nc(C)c2c(C)n(-c3ccccc3)nc2c1=O (centres undefined) | 7.8% | 1.2% | 4.47µM* | 6.0% | -1.6% | -9.3%
CCn1c(=NC(=O)CSC(C)=O)sc2cc(OC)ccc21 | 18.9% | 17.7% | 10µM* | -5.8% | -19.5% | ?
COCc1ccc(CN2CCC(C(=O)Nc3cccc(-c4cccc(Cl)c4)c3)CC2)o1 | -65.3% | -10.9% | 17.8µM* | ? | -19.1% | 8.91µM*
C/C(=N\NC(=S)NC(C)C)c1cccc([N+](=O)[O-])c1 | -15.5% | -7.1% | 1.26µM* | ? | -1.8% | 3.98µM*
CCn1c(C(=O)N2CCCC(C(=O)NCCc3ccc(C)cc3)C2)cc2sccc21 (centres undefined) | ? | 16.3% | ? | ? | -5.2% | -6.8%
CCCn1c(=S)[nH]c2cc(C(=O)N3CCc4ccccc43)ccc2c1=O | -6.0% | -3.6% | 2.82µM* | 0.8% | 3.4% | 3.55µM*
CCCc1ccc(OCc2ccc(C(=O)N3CCCC3)o2)cc1 | -72.3% | -32.0% | ? | ? | 0.5% | -25.4%
Cc1ccc(C(=O)Nc2nnc(-c3ccco3)o2)cc1 | 2.7% | 0.1% | ? | ? | -6.8% | ?
COc1ccc(NC(=S)N2CCC(Cc3ccccc3)CC2)cc1OC | -34.2% | -1.9% | 12.6µM* | -1.1% | -2.7% | 15.8µM*
O=C1c2ccccc2-c2nc3ccccc3cc21 | ? | -11.5% | ? | ? | -14.8% | -26.9%
CNC(=S)NNC(=O)COc1cccc(C)c1C | -8.7% | 0.0% | 1.41µM* | -6.6% | 2.9% | 7.08µM*
CCOC(=O)C(=Cc1ccc(-n2ccnc2)cc1)C(=O)OCC | -61.7% | -2.9% | ? | ? | -16.9% | ?
COc1cccc(C(=O)Nc2nnc(SCC(=O)Nc3ccc(NC(C)=O)cc3)s2)c1 | 7.9% | -1.3% | 11.2µM* | ? | 2µM* | ?
O=C(N/N=C/c1ccccc1)c1[nH]c2ccc(Br)cc2c1-c1ccccc1 | 10.1% | -9.5% | ? | ? | -13.8% | ?
O=C(C1CCCCC1)N(Cc1nc2sc3c(c2c(=O)[nH]1)CCCC3)Cc1cccs1 | -36.5% | 4.7% | 11.2µM* | -0.6% | -1.9% | ?
COc1ccc2nc(Nc3ccccc3OC)sc2c1 | -0.8% | -6.7% | ? | ? | -6.9% | ?
CCc1ccc(CN(C)Cc2nc(Cc3ccc(OC)c(OC)c3)no2)nc1 | 3.5% | -8.5% | 10µM* | -12.0% | -7.4% | -5.2%
COc1ccc(C(=O)N/C(=C\c2cn(C)c3ccccc23)C(=O)N2CCN(C)CC2)cc1OC | 23.7% | 3.2% | -2.7% | 3.5% | 1.3% | -10.8%
COC(=O)N1C(=O)[C@@](c2ccccc2)(C(C)C)N1C(=O)OC | 7.3% | 0.4% | 10µM* | ? | ? | 0.9%
NC(=O)CCCCn1ccc(NC(N)=NCC(F)(F)F)n1 | . | . | -10.9% | . | . | 7.0%
NS(=O)(=O)c1ccc(CCNC(=O)CSc2nc3ccsc3c(=O)n2Cc2ccccn2)cc1 | 5.8% | . | . | . | . | .
COc1cccc(C(=O)Nc2ccccc2)c1 | 12.7% | -2.8% | 14.8% | ? | -0.9% | 3.7%
COC(=O)c1ccc(C(=O)OC)c(NC(=O)C2CCCO2)c1 (centres undefined) | -39.1% | -6.0% | . | 6.2% | -2.1% | .
Cc1ccc(S(=O)(=O)NCc2cccnc2)cc1C(=O)N1CCCC1 | 13.2% | 0.6% | 3.0% | -1.8% | -0.1% | 1.3%
SMILES | a7 integrin act | Mito fusion act | RORgamma inh | Chronic BCR inh | uPA generation | VP16 counter
C=C1/C(=C\C=C2/CCC[C@]3(C)[C@@H]([C@H](C)CCCC(C)(C)O)CC[C@@H]23)C[C@@H](O)C[C@@H]1O | . | -0.1% | 10µM*! | ? | . | ?
COc1ccc(-c2noc(CN(C)CCC3CCCCO3)n2)cc1 (centres undefined) | -18.6% | -4.9% | 10.0% | 13.9% | -0.1% | -1.4%
CC(C)(C)C(=O)NC(=S)NNC(=O)c1ccncc1 | -10.7% | -1.2% | ? | -3.8% | -0.8% | 0.3%[10 µM]
O=C(Nc1nnc(C2=COCCO2)o1)c1cccc(F)c1 | -16.5% | 3.0% | 0.631µM* | ? | 0.9% | 0.562µM*
Cc1nc2c(cnn2CCO)c(=O)[nH]1 | 18.8% | . | . | . | -0.6% | .
S=c1[nH]nc(-c2ccc(Cl)cc2)n1/N=C/c1ccco1 | -18.5% | -8.1% | 3.16µM* | -12.5% | 6.8% | ?
Cc1ccc2c(Cl)cc(Cl)c(OCC(=O)NC(=O)NCc3ccco3)c2n1 | -13.2% | -1.7% | 10µM* | 3.9% | -3.5% | -18.0%
O=C(CSc1c2c(nc3ccc(Cl)cc13)CCCC2)NCCCN1CCOCC1 | -28.0% | -7.1% | ? | ? | 8.91µM* | -0.4%
COc1ccccc1NS(=O)(=O)c1cccc(C(=O)N/N=C/c2ccc(C)o2)c1 | 16.4% | 1.5% | 11.2µM* | -0.4% | -2.9% | 14.1µM*
CC(C)(C)c1ccc(C(=O)NNC(=S)NC(=O)c2cccnc2)cc1 | -28.0% | -47.2% | 2.82µM* | ? | 0.7% | ?
O=C(CCl)Nc1cccc(Oc2ccccc2)c1 | -61.1% | -6.7% | 10µM* | ? | -9.2% | ?
CCCOc1ccc(-c2cn3ccccc3n2)cc1 | 3.0% | -4.8% | 4.47µM* | ? | ? | ?
O=C(NNc1nc2cc3c(cc2s1)OCO3)c1ccccc1 | -4.7% | -7.5% | 5.01µM* | 4.2% | -0.2% | ?
C=C(C(=O)OC)C(NC(=O)OC)c1ccccc1 (centres undefined) | . | . | -20.8% | . | . | -4.6%
Cc1sc2nc(CSc3ccccc3)nc(NCCN(C)C)c2c1C | -29.3% | -1.1% | 0.8% | ? | 4.9% | 0.9%
Cc1ccc(-c2nnc(-c3ccccc3Br)o2)cc1 | 13.5% | -9.5% | 12.6µM* | ? | -12.2% | ?
O=C(Nc1nccs1)c1ccc(-c2ccc(F)c(Cl)c2)o1 | -48.8% | 11.9% | 7.94µM* | ? | ? | ?
COc1ccc(C(=O)Nc2ccc3ccccc3c2)cc1 | -2.1% | 0.1% | ? | -5.5% | 5.01µM* | ?
O=C(c1ccco1)N1N=C(c2ccc(Cl)cc2)CC1(O)C(F)(F)F (centres undefined) | 1.9% | 1.7% | ? | 1.0% | -1.0% | 5.62µM*
O=C(O)/C(=C/c1ccc(Cl)c([N+](=O)[O-])c1)c1ccc(S(=O)(=O)N2CCCCC2)s1 | -14.7% | . | . | . | 3.4% | .
C=CCn1c(CSc2ccc(C)cc2)n[nH]c1=S | 15.7% | -22.3% | 3.98µM* | -23.5% | 6.3% | 14.1µM*
